PubChem BioAssay (NCI)
The panel holds about 79,000 compounds, 15% with a hit somewhere; the sample as a whole holds those more often. A number with no mark means an inactive call. Calls of active or inactive are those of the source. Cut-off read from the data, not from the text of the source: active = growth inhibition above about 70%; inactive = the rest.

Tests used:
[1] = NCI Yeast Anticancer Drug Screen. Data for the rad52 strain (AID 147);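 note: 0% = growth of vehicle-treated control cultures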; conditions: S. cerevisiae rad52 mutant growth inhibition, hits give high values
How it was run: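 DNA repair-defective yeast; compound exposure; growth scored against vehicle controls.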

[2] = NCI Yeast Anticancer Drug Screen. Data for the wt1 strain (AID 149);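 note: 0% = growth of vehicle-treated wt1 cultures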; conditions: S. cerevisiae wt1 strain (SPY 50644) growth inhibition, hits give high values
How it was run: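 Yeast wt1 strain exposed to compounds; growth inhibition measured relative to vehicle-treated controls.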

[3] = NCI Yeast Anticancer Drug Screen. Data for the rad50EPP+ strain (AID 151);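 note: 0% = growth of vehicle-treated control cultures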; conditions: S. cerevisiae rad50 mutant strain, hits give high values
How it was run: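 rad50EPP+ yeast treated with test compounds. Readout: growth vs vehicle control.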

[4] = NCI Yeast Anticancer Drug Screen. Data for the rad50 strain (AID 155);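 note: 0% = growth of vehicle-only cultures of the same strain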; conditions: S. cerevisiae rad50 strain growth inhibition, hits give high values
How it was run: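 Yeast carrying a defined DNA repair defect were exposed to test compounds, and growth was compared with vehicle-treated controls to give percent inhibition.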

[5] = NCI Yeast Anticancer Drug Screen. Data for the rad14 strain (AID 159);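 note: 0% = growth of vehicle-treated control cultures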; conditions: S. cerevisiae rad14 strain growth inhibition, hits give high values
How it was run: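 Yeast cells carrying a defined DNA-repair defect were exposed to compounds, and growth inhibition was calculated relative to vehicle-treated control cultures.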

[6] = NCI Yeast Anticancer Drug Screen. Data for the sgs1 mgt1 strain (AID 161);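 note: 0% = growth of cultures given vehicle only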; conditions: S. cerevisiae sgs1 mgt1 strain, hits give high values
How it was run: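 Growth of a repair-deficient yeast mutant was monitored after compound treatment and expressed as inhibition relative to vehicle-treated cultures.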

[7] = NCI Yeast Anticancer Drug Screen. Data for the CLN2oe strain (AID 163);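 note: 0% = growth of vehicle-only control cultures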; conditions: S. cerevisiae CLN2oe strain, hits give high values
How it was run: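 Compound-treated yeast; growth vs vehicle ctrl = % inhibition. Genetically altered strain (cell-cycle control).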

[8] = NCI Yeast Anticancer Drug Screen. Data for the cln2 rad14 strain (AID 165);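 note: 0% = growth equal to vehicle treated cultures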; conditions: S. cerevisiae cln2 rad14 strain, hits give high values
How it was run: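 Growth inhibition, relative to vehicle-treated controls, is the read-out. The test organism is a yeast strain with defined genetic alterations, cln2 rad14.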

[9] = NCI Yeast Anticancer Drug Screen. Data for the bub3 strain (AID 167); conditions: S. cerevisiae bub3 mutant strain, hits give high values
How it was run: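 Compounds were applied to a genetically altered yeast strain carrying a cell-cycle control defect. Growth inhibition was scored against vehicle-treated controls.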

[10] = NCI Yeast Anticancer Drug Screen. Data for the wt2 strain (AID 169);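 note: 0% = growth of vehicle-treated yeast cultures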; conditions: S. cerevisiae wt2 strain growth inhibition, hits give high values
How it was run: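 Compound exposure of yeast; growth compared with vehicle controls; inhibition reported.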

[11] = NCI Yeast Anticancer Drug Screen. Data for the mlh1 strain (AID 171);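 note: 0% = growth of vehicle-treated control cultures of the same strain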; conditions: S. cerevisiae mlh1 strain growth inhibition, hits give high values
How it was run: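 Compounds are applied to a genetically altered yeast strain, and its growth is compared with that of vehicle-treated cultures to give percent inhibition.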

[12] = NCI Yeast Anticancer Drug Screen. Data for the sgs1 strain (AID 173);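 note: 0% = growth of vehicle-only control cultures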; conditions: S. cerevisiae sgs1 mutant, hits give high values
How it was run: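 Compounds applied to genetically altered yeast; growth compared with vehicle-treated cultures to give % inhibition.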

[13] = NCI Yeast Anticancer Drug Screen. Data for the mlh1 rad18 strain (AID 175); conditions: S. cerevisiae mlh1 rad18 strain growth inhibition, hits give high values
How it was run: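 Cells of a genetically altered yeast strain, deficient in DNA damage repair, were treated with compound. Their growth was then compared with that of vehicle-treated cultures to give inhibition.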

[14] = NCI Yeast Anticancer Drug Screen. Data for the rad18 strain (AID 177); conditions: S. cerevisiae rad18 mutant growth inhibition, hits give high values
How it was run: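 Compounds are applied to a repair-deficient yeast strain, and growth is compared with that of vehicle-treated cultures to give percent inhibition.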

[15] = NCI Yeast Anticancer Drug Screen. Data for the mgt1 strain (AID 153); conditions: S. cerevisiae mgt1 mutant growth inhibition, hits give high values
How it was run: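 Growth inhibition relative to vehicle controls was scored for the mgt1 yeast strain after compound exposure.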

[16] = NCI Yeast Anticancer Drug Screen. Data for the mec2-1 strain (AID 157); conditions: S. cerevisiae mec2-1 strain, hits give high values
How it was run: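 Growth inhibition is read against vehicle-treated controls after compound exposure of the mec2-1 yeast strain, which is defective in DNA damage repair or cell cycle control.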

[17] = at 5.0 µM (retest, dose inferred, filed as 0.5)
[18] = at 50.0 µM (retest, dose inferred, filed as 5.0)

With Clc1cccc(C(Nc2nncs2)Nc2nncs2)c1Cl the growth inhibition ([1]; at 1.2 µM) was -1%, the growth inhibition ([1]; at 3.7 µM) was 2% and the growth inhibition ([1]; at 11.0 µM) was 9%. For the same compound, the growth inhibition ([1]; at 33.0 µM) was 28%, the growth inhibition ([1]; at 100.0 µM) was 70% (active) and the growth inhibition ([2]; at 1.2 µM) was -2%. It also gave a growth inhibition ([2]; at 3.7 µM) of -1%, a growth inhibition ([2]; at 11.0 µM) of 0% and a growth inhibition ([2]; at 33.0 µM) of 11%. For the same compound, the growth inhibition ([2]; at 100.0 µM) was 34%, the growth inhibition ([3]; at 1.2 µM) was -1% and the growth inhibition ([3]; at 3.7 µM) was 4%. For the same compound, the growth inhibition ([3]; at 11.0 µM) was 14%, the growth inhibition ([3]; at 33.0 µM) was 47% and the growth inhibition ([3]; at 100.0 µM) was 92% (active). The growth inhibition ([4]; at 1.2 µM) was 4%, the growth inhibition ([4]; at 3.7 µM) was 48% and the growth inhibition [4, 17] was 0%. The growth inhibition ([4]; at 11.0 µM) was 22%, the growth inhibition ([4]; at 33.0 µM) was 42% and the growth inhibition [4, 18] was 37%. For the same compound, the growth inhibition ([4]; at 50.0 µM) was 51.1%, the growth inhibition ([4]; at 100.0 µM) was 83% (active) and the growth inhibition ([5]; at 1.2 µM) was -2%. For the same compound, the growth inhibition ([5]; at 3.7 µM) was -2%, the growth inhibition ([5]; at 11.0 µM) was 2% and the growth inhibition ([5]; at 33.0 µM) was 19%. For the same compound, the growth inhibition ([5]; at 100.0 µM) was 71% (active), the growth inhibition [6, 17] was 1% and the growth inhibition [6, 18] was 50%. The growth inhibition ([6]; at 50.0 µM) was 66.5%, the growth inhibition ([7]; at 1.2 µM) was -1% and the growth inhibition ([7]; at 3.7 µM) was -2%. It also gave a growth inhibition ([7]; at 11.0 µM) of -1%, a growth inhibition ([7]; at 33.0 µM) of 9% and a growth inhibition ([7]; at 100.0 µM) of 34%. For the same compound, the growth inhibition [8, 17] was -3%, the growth inhibition [8, 18] was 25% and the growth inhibition ([8]; at 50.0 µM) was -2.6%. It also gave a growth inhibition ([9]; at 1.2 µM) of 0%, a growth inhibition ([9]; at 3.7 µM) of 0% and a growth inhibition [9, 17] of -6%. The growth inhibition ([9]; at 11.0 µM) was 0%, the growth inhibition ([9]; at 33.0 µM) was 12% and the growth inhibition [9, 18] was 14%. For the same compound, the growth inhibition ([9]; at 50.0 µM) was -20.6%, the growth inhibition ([9]; at 100.0 µM) was 77% (active) and the growth inhibition ([10]; at 1.2 µM) was -2%. For the same compound, the growth inhibition ([10]; at 3.7 µM) was 8%, the growth inhibition ([10]; at 11.0 µM) was 1% and the growth inhibition ([10]; at 33.0 µM) was 19%. It also gave a growth inhibition ([10]; at 100.0 µM) of 54%, a growth inhibition ([11]; at 1.2 µM) of -1% and a growth inhibition ([11]; at 3.7 µM) of 0%. For the same compound, the growth inhibition ([11]; at 11.0 µM) was 3%, the growth inhibition ([11]; at 33.0 µM) was 16% and the growth inhibition ([11]; at 100.0 µM) was 49%. The growth inhibition ([12]; at 1.2 µM) was -1%, the growth inhibition ([12]; at 3.7 µM) was 3% and the growth inhibition ([12]; at 11.0 µM) was 16%. The growth inhibition ([12]; at 33.0 µM) was 51%, the growth inhibition ([12]; at 100.0 µM) was 86% (active) and the growth inhibition [13, 17] was 3%. The growth inhibition [13, 18] was 57%, the growth inhibition ([13]; at 50.0 µM) was 55.3% and the growth inhibition ([14]; at 1.2 µM) was -4%. For the same compound, the growth inhibition ([14]; at 3.7 µM) was 6%, the growth inhibition ([14]; at 11.0 µM) was 14% and the growth inhibition ([14]; at 33.0 µM) was 42%. For the same compound, the growth inhibition ([14]; at 100.0 µM) was 87% (active).
For CC(=O)SCCC[Si](C)(C)CCCSC(C)=O, the growth inhibition ([1]; at 1.2 µM) was -1%, the growth inhibition ([1]; at 3.7 µM) was 2% and the growth inhibition ([1]; at 11.0 µM) was 7%. It also gave a growth inhibition ([1]; at 33.0 µM) of 28%, a growth inhibition ([1]; at 100.0 µM) of 53% and a growth inhibition ([2]; at 1.2 µM) of -3%. It also gave a growth inhibition ([2]; at 3.7 µM) of -5%, a growth inhibition ([2]; at 11.0 µM) of -7% and a growth inhibition ([2]; at 33.0 µM) of 4%. The growth inhibition ([2]; at 100.0 µM) was 31%, the growth inhibition ([15]; at 1.2 µM) was -4% and the growth inhibition ([15]; at 3.7 µM) was -4%. For the same compound, the growth inhibition ([15]; at 11.0 µM) was -5%, the growth inhibition ([15]; at 33.0 µM) was 7% and the growth inhibition ([15]; at 100.0 µM) was 39%. For the same compound, the growth inhibition ([4]; at 1.2 µM) was 1%, the growth inhibition ([4]; at 3.7 µM) was 2% and the growth inhibition [4, 17] was -1%. For the same compound, the growth inhibition ([4]; at 11.0 µM) was 5%, the growth inhibition ([4]; at 33.0 µM) was 21% and the growth inhibition [4, 18] was 51%. For the same compound, the growth inhibition ([4]; at 50.0 µM) was 55.2%, the growth inhibition ([4]; at 100.0 µM) was 44% and the growth inhibition ([16]; at 1.2 µM) was -3%. The growth inhibition ([16]; at 3.7 µM) was -3%, the growth inhibition [16, 17] was -2% and the growth inhibition ([16]; at 11.0 µM) was -5%. For the same compound, the growth inhibition ([16]; at 33.0 µM) was 3%, the growth inhibition [16, 18] was 46% and the growth inhibition ([16]; at 50.0 µM) was 53.6%. It also gave a growth inhibition ([16]; at 100.0 µM) of 35%, a growth inhibition ([5]; at 1.2 µM) of -3% and a growth inhibition ([5]; at 3.7 µM) of 0%. It also gave a growth inhibition ([5]; at 11.0 µM) of 0%, a growth inhibition ([5]; at 33.0 µM) of 14% and a growth inhibition ([5]; at 100.0 µM) of 39%. The growth inhibition [6, 17] was 1%, the growth inhibition [6, 18] was 63% and the growth inhibition ([6]; at 50.0 µM) was 70.8% (active). The growth inhibition ([7]; at 1.2 µM) was -4%, the growth inhibition ([7]; at 3.7 µM) was -6% and the growth inhibition ([7]; at 11.0 µM) was -7%. The growth inhibition ([7]; at 33.0 µM) was 13%, the growth inhibition ([7]; at 100.0 µM) was 48% and the growth inhibition [8, 17] was -6%. It also gave a growth inhibition [8, 18] of 54%, a growth inhibition ([8]; at 50.0 µM) of 39% and a growth inhibition ([9]; at 1.2 µM) of -1%. The growth inhibition ([9]; at 3.7 µM) was 3%, the growth inhibition [9, 17] was 10% and the growth inhibition ([9]; at 11.0 µM) was 3%. It also gave a growth inhibition ([9]; at 33.0 µM) of 23%, a growth inhibition [9, 18] of 61% and a growth inhibition ([9]; at 50.0 µM) of 65.7%. The growth inhibition ([9]; at 100.0 µM) was 47%, the growth inhibition ([10]; at 1.2 µM) was -1% and the growth inhibition ([10]; at 3.7 µM) was -9%. For the same compound, the growth inhibition ([10]; at 11.0 µM) was -6%, the growth inhibition ([10]; at 33.0 µM) was 5% and the growth inhibition ([10]; at 100.0 µM) was 33%. The growth inhibition ([11]; at 1.2 µM) was -4%, the growth inhibition ([11]; at 3.7 µM) was -3% and the growth inhibition ([11]; at 11.0 µM) was -2%. The growth inhibition ([11]; at 33.0 µM) was 21%, the growth inhibition ([11]; at 100.0 µM) was 51% and the growth inhibition ([12]; at 1.2 µM) was -2%. It also gave a growth inhibition ([12]; at 3.7 µM) of 22%, a growth inhibition ([12]; at 11.0 µM) of 4% and a growth inhibition ([12]; at 33.0 µM) of 29%. It also gave a growth inhibition ([12]; at 100.0 µM) of 48%, a growth inhibition [13, 17] of -2% and a growth inhibition [13, 18] of 58%. It also gave a growth inhibition ([13]; at 50.0 µM) of 64.7%, a growth inhibition ([14]; at 1.2 µM) of -5% and a growth inhibition ([14]; at 3.7 µM) of 1%. It also gave a growth inhibition ([14]; at 11.0 µM) of 3%, a growth inhibition ([14]; at 33.0 µM) of 19% and a growth inhibition ([14]; at 100.0 µM) of 51%.
